# Assay results as given in PubChem BioAssay AID1159580 (chemical genetic matrix, 2015).
# Among all 5,500 compounds or so, about 2,000 (36%) were called active. Inconclusive results (about 18%) are left out. The list shows a part of the results. A number with no mark means an inactive call. Cut-off read from the data, not from the text of the source: active = normalized growth mostly below about 0.91 (no sharp cut-off); inconclusive = no clear call, values can overlap the other calls; inactive = mostly above about 0.92.
# Assay: chemical genetic growth profiling, strain panel (AID 1159580);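 note: tested at 20 µM; growth read once vehicle control cultures reached saturation at 30 °C; 1 = growth at the plate median or of vehicle wells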
# Conditions: S. cerevisiae deletion strains, growth OD
# [1] = locus YDR150W, strain NUM1, stronger effect = lower value
# [2] = locus YGR078C, strain PAC10, stronger effect = lower value
# [3] = locus YNL153C, strain GIM3, stronger effect = lower value
# [4] = locus YDL101C, strain DUN1, stronger effect = lower value
# [5] = locus YHR030C, strain SLT2, stronger effect = lower value
# [6] = locus YAR019C, strain CDC15, stronger effect = lower value
# [7] = locus YBL105C, strain PKC1, stronger effect = lower value
# [8] = locus YBR135W, strain CKS1, stronger effect = lower value
# [9] = locus YBR136W, strain MEC1, stronger effect = lower value
# [10] = locus YBR160W, strain CDC28, stronger effect = lower value
# [11] = locus YDL017W, strain CDC7, stronger effect = lower value
# [12] = locus YDL028C, strain MPS1, stronger effect = lower value
# [13] = locus YDL108W, strain KIN28, stronger effect = lower value
# [14] = locus YDL132W, strain cdc53, stronger effect = lower value
# [15] = locus YDL214C, strain PRR2, stronger effect = lower value
# [16] = locus YDR052C, strain DBF4, stronger effect = lower value
# [17] = locus YDR054C, strain cdc34, stronger effect = lower value
# [18] = locus YDR226W, strain ADK1, stronger effect = lower value
# [19] = locus YDR477W, strain SNF1, stronger effect = lower value
# [20] = locus YER123W, strain YCK3, stronger effect = lower value
# [21] = locus YER133W, strain GLC7, stronger effect = lower value
# [22] = locus YFL009W, strain cdc4, stronger effect = lower value
# [23] = locus YFL029C, strain CAK1, stronger effect = lower value
# [24] = locus YFR003C, strain YPI1, stronger effect = lower value
# [25] = locus YFR019W, strain FAB1, stronger effect = lower value
# [26] = locus YFR028C, strain CDC14, stronger effect = lower value
# [27] = locus YGR040W, strain KSS1, stronger effect = lower value
# [28] = locus YGR052W, strain FMP48, stronger effect = lower value
# [29] = locus YGR092W, strain DBF2, stronger effect = lower value
# [30] = locus YHR079C, strain IRE1, stronger effect = lower value
# [31] = locus YHR082C, strain KSP1, stronger effect = lower value
# [32] = locus YHR205W, strain SCH9, stronger effect = lower value
# [33] = locus YIL147C, strain SLN1, stronger effect = lower value
# [34] = locus YJL095W, strain BCK1, stronger effect = lower value
# [35] = locus YJL128C, strain PBS2, stronger effect = lower value
# [36] = locus YJL157C, strain FAR1, stronger effect = lower value
# [37] = locus YJR016C, strain ILV3, stronger effect = lower value
# [38] = locus YJR066W, strain TOR1 (second series), stronger effect = lower value
# [39] = locus YJR066W, strain TOR1, stronger effect = lower value
# [40] = locus YKL048C, strain ELM1, stronger effect = lower value
# [41] = locus YKL067W, strain YNK1, stronger effect = lower value
# [42] = locus YKL101W, strain HSL1, stronger effect = lower value
# [43] = locus YKL193C, strain SDS22, stronger effect = lower value
# [44] = locus YKL203C, strain TOR2, stronger effect = lower value
# [45] = locus YLR113W, strain HOG1, stronger effect = lower value
# [46] = locus YLR133W, strain CKI1, stronger effect = lower value
# [47] = locus YLR403W, strain SFP1, stronger effect = lower value
# [48] = locus YML070W, strain DAK1, stronger effect = lower value
# [49] = locus YMR001C, strain CDC5, stronger effect = lower value
# [50] = locus YMR205C, strain PFK2 (second series), stronger effect = lower value
# [51] = locus YMR277W, strain FCP1, stronger effect = lower value
# [52] = locus YNL006W, strain LST8, stronger effect = lower value
# [53] = locus YNL020C, strain ARK1, stronger effect = lower value
# [54] = locus YNL161W, strain CBK1, stronger effect = lower value
# [55] = locus YNL183C, strain NPR1, stronger effect = lower value
# [56] = locus YNL207W, strain RIO2, stronger effect = lower value
# [57] = locus YNL222W, strain SSU72, stronger effect = lower value
# [58] = locus YNL307C, strain MCK1 (second series), stronger effect = lower value
# [59] = locus YOL078W, strain AVO1, stronger effect = lower value
# [60] = locus YOL136C, strain PFK27, stronger effect = lower value
# [61] = locus YOR061W, strain CKA2, stronger effect = lower value
# [62] = locus YOR329C, strain SCD5, stronger effect = lower value
# [63] = locus YPL031C, strain PHO85, stronger effect = lower value
# [64] = locus YPL153C, strain RAD53, stronger effect = lower value
# [65] = locus YPL204W, strain HRR25, stronger effect = lower value
# [66] = locus YPL209C, strain IPL1, stronger effect = lower value
# [67] = locus YPL256C, strain CLN2, stronger effect = lower value
# [68] = locus YPR025C, strain CCL1, stronger effect = lower value
# [69] = locus YPR106W, strain ISR1, stronger effect = lower value
# [70] = locus YPR111W, strain DBF20, stronger effect = lower value
# [71] = strain NNK1, stronger effect = lower value
# [72] = strain TSCII, stronger effect = lower value
compound,measurement,setting,value
C[C@]12N[C@H](Cc3ccccc31)c1ccccc12,normalized growth,"locus YAL040C, strain CLN3, stronger effect = lower value",1.04
same,normalized growth,"locus YCL061C, strain MRC1 (second series), stronger effect = lower value",0.988
same,normalized growth,[1],1
same,normalized growth,"locus YDR363W, strain ESC2, stronger effect = lower value",0.953
same,normalized growth,"locus YER002W, strain NOP16, stronger effect = lower value",0.964
same,normalized growth,[2],0.973
same,normalized growth,"locus YMR307W, strain GAS1, stronger effect = lower value",1
same,normalized growth,"locus YNL128W, strain TEP1, stronger effect = lower value",0.992
same,normalized growth,[3],0.978
same,normalized growth,"locus YNL175C, strain NOP13, stronger effect = lower value",0.98
same,normalized growth,"locus YNL197C, strain WHI3, stronger effect = lower value",0.957
same,normalized growth,"locus YNL224C, strain SQS1, stronger effect = lower value",0.979
same,normalized growth,"locus YOR083W, strain WHI5 (second series), stronger effect = lower value",0.995
N#Cc1cccc(Cn2c(=O)oc3ccccc32)c1,normalized growth,"locus YAL013W, strain DEP1, stronger effect = lower value",0.988
same,normalized growth,"locus YBR229C, strain ROT2, stronger effect = lower value",0.991
same,normalized growth,[4],0.977
same,normalized growth,[1],0.998
same,normalized growth,"locus YEL061C, strain CIN8, stronger effect = lower value",0.989
same,normalized growth,[2],1
same,normalized growth,"locus YGR229C, strain SMI1, stronger effect = lower value",0.985
same,normalized growth,[5],0.907
same,normalized growth,"locus YHR087W, strain rtc3, stronger effect = lower value",0.988
same,normalized growth,"locus YJL187C, strain SWE1, stronger effect = lower value",0.996
same,normalized growth,"locus YJR043C, strain POL32, stronger effect = lower value",1
same,normalized growth,"locus YJR075W, strain HOC1, stronger effect = lower value",0.986
same,normalized growth,"locus YKL190W, strain CNB1, stronger effect = lower value",1
same,normalized growth,"locus YLR039C, strain RIC1, stronger effect = lower value",1.04
same,normalized growth,"locus YLR058C, strain SHM2 (second series), stronger effect = lower value",0.998
same,normalized growth,"locus YLR085C, strain ARP6, stronger effect = lower value",1.11
same,normalized growth,"locus YLR262C, strain YPT6, stronger effect = lower value",1.01
same,normalized growth,"locus YML094W, strain GIM5, stronger effect = lower value",0.972
same,normalized growth,"locus YMR219W, strain ESC1, stronger effect = lower value",0.993
same,normalized growth,"locus YMR263W, strain SAP30, stronger effect = lower value",0.995
same,normalized growth,[3],0.998
same,normalized growth,"locus YNL298W, strain CLA4 (second series), stronger effect = lower value",0.996
same,normalized growth,"locus YNL322C, strain KRE1, stronger effect = lower value",0.984
same,normalized growth,"locus YNR030W, strain Alg12, stronger effect = lower value",0.977
same,normalized growth,"locus YOL006C, strain TOP1, stronger effect = lower value",1.04
same,normalized growth,"locus YPL055C, strain LGE1, stronger effect = lower value",1.01
same,normalized growth,"locus YPL241C, strain CIN2, stronger effect = lower value",1.06
same,normalized growth,"locus YPR135W, strain CTF4, stronger effect = lower value",1
O=C(CCn1c(=O)oc2ccccc21)Sc1ccc(C(F)(F)F)cc1,normalized growth,[6],0.931
same,normalized growth,[7],0.962
same,normalized growth,[8],0.957
same,normalized growth,[9],0.941
same,normalized growth,[10],0.951
same,normalized growth,[11],0.967
same,normalized growth,[12],0.925
same,normalized growth,[4],0.975
same,normalized growth,[13],0.94
same,normalized growth,[14],0.965
same,normalized growth,[15],0.793
same,normalized growth,[16],0.961
same,normalized growth,[17],0.936
same,normalized growth,[18],0.951
same,normalized growth,[19],0.742
same,normalized growth,[20],0.677
same,normalized growth,[21],0.876
same,normalized growth,[22],0.917
same,normalized growth,[23],0.937
same,normalized growth,[24],0.97
same,normalized growth,[25],0.942
same,normalized growth,[26],0.958
same,normalized growth,[27],0.7
same,normalized growth,[28],0.774
same,normalized growth,[29],0.473 (active)
same,normalized growth,[5],0.318 (active)
same,normalized growth,[30],0.479 (active)
same,normalized growth,[31],0.781
same,normalized growth,[32],0.792
same,normalized growth,[33],0.935
same,normalized growth,[34],0.838
same,normalized growth,[35],0.929
same,normalized growth,[36],0.703
same,normalized growth,[37],0.966
same,normalized growth,[38],0.418 (active)
same,normalized growth,[39],0.587
same,normalized growth,[40],0.897
same,normalized growth,[41],0.779
same,normalized growth,[42],0.834
same,normalized growth,[43],0.955
same,normalized growth,[44],0.937
same,normalized growth,[45],0.848 (active)
same,normalized growth,[46],0.779
same,normalized growth,[47],0.799
same,normalized growth,[48],0.879
same,normalized growth,[49],0.938
same,normalized growth,[50],0.882
same,normalized growth,[51],0.919
same,normalized growth,[52],0.954
same,normalized growth,[53],0.783
same,normalized growth,[54],0.962
same,normalized growth,[55],0.778
same,normalized growth,[56],0.949
same,normalized growth,[57],0.935
same,normalized growth,[58],0.557 (active)
same,normalized growth,[59],0.951
same,normalized growth,[60],0.851
same,normalized growth,[61],0.607 (active)
same,normalized growth,"locus YOR119C, strain RIO1, stronger effect = lower value",0.922
same,normalized growth,[62],0.965
same,normalized growth,[63],0.732
same,normalized growth,[64],0.552 (active)
same,normalized growth,[65],0.813
same,normalized growth,[66],0.971
same,normalized growth,[67],0.83 (active)
same,normalized growth,[68],0.956
same,normalized growth,[69],0.956
same,normalized growth,[70],0.93
same,normalized growth,[71],0.96
same,normalized growth,[72],0.931
O=C(CCn1c(=O)oc2ccccc21)Sc1ccc(Cl)cc1Cl,normalized growth,[6],0.894
same,normalized growth,[7],0.935
same,normalized growth,[8],0.914
same,normalized growth,[9],0.913
same,normalized growth,[10],0.895 (active)
same,normalized growth,[11],0.942
same,normalized growth,[12],0.884 (active)
same,normalized growth,[4],0.971
same,normalized growth,[13],0.897
same,normalized growth,[14],0.9
same,normalized growth,[15],0.359 (active)
same,normalized growth,[16],0.936
same,normalized growth,[17],0.748 (active)
same,normalized growth,[18],0.899
same,normalized growth,[19],0.222 (active)
same,normalized growth,[20],0.278 (active)
same,normalized growth,[21],0.435 (active)
same,normalized growth,[22],0.905
same,normalized growth,[23],0.878
same,normalized growth,[24],0.917
same,normalized growth,[25],0.311 (active)
same,normalized growth,[26],0.914
same,normalized growth,[27],0.289 (active)
same,normalized growth,[28],0.306 (active)
same,normalized growth,[29],0.164 (active)
same,normalized growth,[5],0.149 (active)
same,normalized growth,[30],0.253 (active)
same,normalized growth,[31],0.281 (active)
same,normalized growth,[32],0.286 (active)
same,normalized growth,[33],0.92
same,normalized growth,[34],0.229 (active)
same,normalized growth,[35],0.907
same,normalized growth,[36],0.503 (active)
same,normalized growth,[37],0.915
same,normalized growth,[38],0.197 (active)
same,normalized growth,[39],0.227 (active)
same,normalized growth,[40],0.745 (active)
same,normalized growth,[41],0.597 (active)
same,normalized growth,[42],0.433 (active)
same,normalized growth,[43],0.903
same,normalized growth,[44],0.348 (active)
same,normalized growth,[45],0.221 (active)
same,normalized growth,[46],0.387 (active)
same,normalized growth,[47],0.205 (active)
same,normalized growth,[48],0.519 (active)
same,normalized growth,[49],0.911
same,normalized growth,[50],0.662 (active)
same,normalized growth,[51],0.873 (active)
same,normalized growth,[52],0.91
same,normalized growth,[53],0.383 (active)
same,normalized growth,[54],0.923
same,normalized growth,[55],0.249 (active)
same,normalized growth,[56],0.908
same,normalized growth,[57],0.892
same,normalized growth,[58],0.196 (active)
same,normalized growth,[59],0.918
same,normalized growth,[60],0.45 (active)
same,normalized growth,[61],0.334 (active)
same,normalized growth,"locus YOR231W, strain MKK1, stronger effect = lower value",0.251 (active)
same,normalized growth,[62],0.936
same,normalized growth,[63],0.342 (active)
same,normalized growth,[64],0.216 (active)
same,normalized growth,[65],0.402 (active)
same,normalized growth,[66],0.922
same,normalized growth,[67],0.255 (active)
same,normalized growth,[68],0.923
same,normalized growth,[69],0.944
same,normalized growth,[70],0.92
same,normalized growth,[71],0.935
same,normalized growth,[72],0.898
